The results in this text go back to PubChem BioAssay (NCI).

Test systems include RPMI-8226 leukemia; OVCAR-8 ovarian; OVCAR-5 ovarian; SK-OV-3 ovarian; IGROV1 ovarian; OVCAR-3 ovarian; HS 578T breast; NCI/ADR-RES ovarian; T-47D breast; BT-549 breast; MDA-MB-435 melanoma; SW-620 colon; HCC-2998 colon; KM12 colon; MCF7 breast; HCT-116 colon; OVCAR-4 ovarian.
Test in all cases: NCI-60 one-dose screen, 48 h (100 = growth as untreated, 0 = no growth, -100 = all killed)
What all share (details): 10 µM unless noted

Molecules are shown by their SMILES. The panel holds about 83,000 compounds, 20% with a hit somewhere; the sample as a whole holds those more often.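 Activity criterion: percent growth below 10, measured after cells in 96-well plates were exposed to a single compound concentration for 48 hours.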 A number with no mark means an inactive call. The source made the active and inactive calls.

As for `CCCCCCCCCCCCCCCCCc1nccn1CCO`, the growth in the test on RPMI-8226 leukemia was 82.3%; with OVCAR-8 ovarian, 80%; in the test with OVCAR-5 ovarian, 71.4%; in the test on SK-OV-3 ovarian, 94.6%; with IGROV1 ovarian, 68.5%; with OVCAR-3 ovarian, 86.2%. The growth with HS 578T breast is 83.4%; in the test on NCI/ADR-RES ovarian it was 59.9%; with T-47D breast it was 47.1%; in the test with BT-549 breast, 70%; in the test with MDA-MB-435 melanoma, 95%; in the test with SW-620 colon it was 61.3%. For the same compound, the growth in the test with HCC-2998 colon was 55.4%; in the test with KM12 colon it was 85.6%.
Consider `COC(=O)c1ccc2c(c1)nc(-c1ccc(O)c(OC)c1)n2-c1cc(C(C)(C)C)[nH]n1`, for which the growth is 72.8% with RPMI-8226 leukemia; 98.8% with OVCAR-8 ovarian; 117% in the test with OVCAR-5 ovarian; 133% in the test on SK-OV-3 ovarian; 101% in the test on IGROV1 ovarian; 98.1% in the test with OVCAR-3 ovarian. The growth in the test with HS 578T breast is 98.2%; with NCI/ADR-RES ovarian, 98.4%; in the test on T-47D breast it was 92.3%; in the test with BT-549 breast, 108%; in the test with SW-620 colon, 104%; in the test on MCF7 breast it was 83.6%. Moreover, the growth in the test on HCT-116 colon is 93.5%; in the test on HCC-2998 colon, 115%; in the test on KM12 colon, 96.9%.
On to `O=C(COC(=O)[C@H](C[Se][Se]C[C@H](NC(=O)c1ccc(Br)cc1F)C(=O)OCC(=O)c1ccc(F)cc1)NC(=O)c1ccc(Br)cc1F)c1ccc(F)cc1`, for which the growth was -44.3% (active) in the test with RPMI-8226 leukemia; -100% (active) in the test with OVCAR-8 ovarian; -68.7% (active) in the test on OVCAR-5 ovarian; -81% (active) in the test with SK-OV-3 ovarian; -100% (active) in the test on IGROV1 ovarian; -100% (active) in the test with OVCAR-3 ovarian. In addition, the growth is -16% (active) in the test with HS 578T breast; -82.8% (active) in the test with NCI/ADR-RES ovarian; -67% (active) in the test with T-47D breast; -93% (active) in the test on BT-549 breast; -42.1% (active) in the test on MDA-MB-435 melanoma; -95% (active) with SW-620 colon. Further, the growth is -58.4% (active) with MCF7 breast, -72.4% (active) in the test on HCT-116 colon, -68.9% (active) with HCC-2998 colon and -99.1% (active) in the test on KM12 colon.
For `Nc1nc2ncc(CCNc3ccc(C(=O)NC(CCC(=O)O)C(=O)O)cc3)nc2c(=O)[nH]1` (stereo unspecified), the growth in the test on RPMI-8226 leukemia was 112%; in the test on OVCAR-8 ovarian, 108%; with OVCAR-5 ovarian it was 90.1%; in the test with OVCAR-4 ovarian, 104%; in the test with SK-OV-3 ovarian, 110%; in the test with HS 578T breast it was 101%. The growth with NCI/ADR-RES ovarian was -2.15% (active); with T-47D breast, 115%; in the test with BT-549 breast, 114%; in the test on MDA-MB-435 melanoma, 112%; in the test on SW-620 colon, 103%; with MCF7 breast, 112%. The figures for the growth in the test on HCT-116 colon and in the test with KM12 colon were 107% and 110%, respectively.
For the compound `NC(=O)N/N=C/c1ccc(Br)o1`, the growth with RPMI-8226 leukemia was 109%; with OVCAR-8 ovarian it was 107%; with OVCAR-5 ovarian, 98.7%; with SK-OV-3 ovarian it was 101%; in the test with IGROV1 ovarian, 97.8%; with OVCAR-3 ovarian, 113%. The growth in the test with HS 578T breast is 109%; with NCI/ADR-RES ovarian, 105%; with T-47D breast, 91.4%; in the test with BT-549 breast it was 104%; with MDA-MB-435 melanoma, 113%; in the test on SW-620 colon, 114%. For the same compound, the growth with MCF7 breast is 95.4%; in the test with HCC-2998 colon, 96.5%; in the test with KM12 colon, 108%.
Consider `CCCc1cccc(CCC)c1O`, for which the growth in the test on RPMI-8226 leukemia is 111%; with OVCAR-8 ovarian, 107%; in the test on OVCAR-5 ovarian, 117%; with SK-OV-3 ovarian it was 110%; in the test with IGROV1 ovarian, 125%; in the test with OVCAR-3 ovarian, 117%. In addition, the growth is 107% in the test on HS 578T breast; 103% in the test with NCI/ADR-RES ovarian; 104% with T-47D breast; 117% in the test with BT-549 breast; 106% in the test on MDA-MB-435 melanoma; 104% in the test on SW-620 colon. In addition, the growth in the test on MCF7 breast is 113%; in the test on HCT-116 colon, 115%; in the test with HCC-2998 colon, 100%; in the test on KM12 colon it was 112%.
Consider `O=C(CCc1nnc2sc(-c3ccc(Cl)cc3Cl)nn12)c1nc2ccccc2[nH]1`, for which the growth in the test on RPMI-8226 leukemia was 2% (active); in the test on OVCAR-8 ovarian it was -30.9% (active); in the test on OVCAR-5 ovarian, -52.6% (active); in the test on SK-OV-3 ovarian, -52.4% (active); in the test on IGROV1 ovarian it was 0.377% (active); in the test on OVCAR-3 ovarian it was -80.6% (active). In addition, the growth in the test with NCI/ADR-RES ovarian was -0.815% (active); in the test on T-47D breast, -68.4% (active); in the test on BT-549 breast, -28.2% (active); in the test with MDA-MB-435 melanoma it was -39.7% (active); with SW-620 colon, -34.3% (active); with MCF7 breast, -40.7% (active). Besides, the results for the growth with HCT-116 colon and in the test on KM12 colon were -84.7% (active) and -27% (active), respectively.
In the case of `O=C(CCc1nnc2sc(Cc3ccccc3Cl)nn12)c1nc2ccccc2[nH]1`, the growth was 94.7% in the test on RPMI-8226 leukemia; 93.7% in the test on OVCAR-8 ovarian; 105% in the test on OVCAR-5 ovarian; 99.7% with SK-OV-3 ovarian; 90.9% with IGROV1 ovarian; 82.5% in the test on OVCAR-3 ovarian. In addition, the growth with NCI/ADR-RES ovarian was 95.9%; in the test with T-47D breast it was 78.5%; with BT-549 breast, 96.7%; with MDA-MB-435 melanoma, 101%; with SW-620 colon it was 98.8%; in the test with MCF7 breast, 71.6%. The growth in the test with HCT-116 colon was 85.1%; in the test on HCC-2998 colon it was 102%; in the test on KM12 colon, 95.8%.
For the compound `CC(C)[C@]12O[C@H]1[C@@H]1O[C@]13[C@]1(O[C@H]1C[C@H]1C4=C(CC[C@@]13C)C(=O)OC4)[C@@H]2OC(=O)CN(C)C`, the growth is 14.7% in the test on RPMI-8226 leukemia; 14.9% with OVCAR-8 ovarian; 26.7% in the test with OVCAR-5 ovarian; 52.1% in the test on SK-OV-3 ovarian; -17.1% (active) in the test with IGROV1 ovarian; -1.74% (active) in the test with OVCAR-3 ovarian. Further, the growth was -0.647% (active) in the test on HS 578T breast; -5.71% (active) with NCI/ADR-RES ovarian; 27.2% with T-47D breast; -18.2% (active) with BT-549 breast; -76.4% (active) in the test on MDA-MB-435 melanoma; 0.523% (active) in the test on SW-620 colon. Besides, the growth in the test with MCF7 breast was 18.1%; in the test on HCT-116 colon, 4.59% (active); with HCC-2998 colon, -37.2% (active); in the test with KM12 colon, 2.83% (active).
On to `O=C(c1ccccc1)c1ccccc1Cl`, for which the growth was 88.5% in the test with RPMI-8226 leukemia; 108% in the test on OVCAR-8 ovarian; 104% in the test on OVCAR-5 ovarian; 108% in the test with SK-OV-3 ovarian; 106% with IGROV1 ovarian; 106% in the test with OVCAR-3 ovarian. Besides, the growth was 102% in the test on HS 578T breast; 105% in the test with NCI/ADR-RES ovarian; 98.9% in the test on T-47D breast; 85.8% with BT-549 breast; 102% in the test with MDA-MB-435 melanoma; 106% in the test on SW-620 colon. In addition, the growth was 107% in the test with MCF7 breast, 101% with HCT-116 colon, 117% in the test with HCC-2998 colon and 96% with KM12 colon.
